Screening results from PubChem.
Only a selection was taken, and hits are over-represented in it overall.
KDM5B inh: Primary screen for KDM5B Histone Demethylases FDH-coupled qHTS; Lysine-specific demethylase 5B (Homo sapiens), Q9UGL1; KDM5B demethylase, FDH-coupled NADH fluorescence (FDH is formaldehyde dehydrogenase); Potency, µM (series often up to 57.7 µM), usual class: inhibitors; actives 2.6% (n = 220,000); AID 1347165, 2019; active = well fitted inhibition curve with a large enough effect; note: 0% is about no effect; nearly all actives have a fitted effect of over 70% in size
Target sequence (Q9UGL1 whole entry, looked up): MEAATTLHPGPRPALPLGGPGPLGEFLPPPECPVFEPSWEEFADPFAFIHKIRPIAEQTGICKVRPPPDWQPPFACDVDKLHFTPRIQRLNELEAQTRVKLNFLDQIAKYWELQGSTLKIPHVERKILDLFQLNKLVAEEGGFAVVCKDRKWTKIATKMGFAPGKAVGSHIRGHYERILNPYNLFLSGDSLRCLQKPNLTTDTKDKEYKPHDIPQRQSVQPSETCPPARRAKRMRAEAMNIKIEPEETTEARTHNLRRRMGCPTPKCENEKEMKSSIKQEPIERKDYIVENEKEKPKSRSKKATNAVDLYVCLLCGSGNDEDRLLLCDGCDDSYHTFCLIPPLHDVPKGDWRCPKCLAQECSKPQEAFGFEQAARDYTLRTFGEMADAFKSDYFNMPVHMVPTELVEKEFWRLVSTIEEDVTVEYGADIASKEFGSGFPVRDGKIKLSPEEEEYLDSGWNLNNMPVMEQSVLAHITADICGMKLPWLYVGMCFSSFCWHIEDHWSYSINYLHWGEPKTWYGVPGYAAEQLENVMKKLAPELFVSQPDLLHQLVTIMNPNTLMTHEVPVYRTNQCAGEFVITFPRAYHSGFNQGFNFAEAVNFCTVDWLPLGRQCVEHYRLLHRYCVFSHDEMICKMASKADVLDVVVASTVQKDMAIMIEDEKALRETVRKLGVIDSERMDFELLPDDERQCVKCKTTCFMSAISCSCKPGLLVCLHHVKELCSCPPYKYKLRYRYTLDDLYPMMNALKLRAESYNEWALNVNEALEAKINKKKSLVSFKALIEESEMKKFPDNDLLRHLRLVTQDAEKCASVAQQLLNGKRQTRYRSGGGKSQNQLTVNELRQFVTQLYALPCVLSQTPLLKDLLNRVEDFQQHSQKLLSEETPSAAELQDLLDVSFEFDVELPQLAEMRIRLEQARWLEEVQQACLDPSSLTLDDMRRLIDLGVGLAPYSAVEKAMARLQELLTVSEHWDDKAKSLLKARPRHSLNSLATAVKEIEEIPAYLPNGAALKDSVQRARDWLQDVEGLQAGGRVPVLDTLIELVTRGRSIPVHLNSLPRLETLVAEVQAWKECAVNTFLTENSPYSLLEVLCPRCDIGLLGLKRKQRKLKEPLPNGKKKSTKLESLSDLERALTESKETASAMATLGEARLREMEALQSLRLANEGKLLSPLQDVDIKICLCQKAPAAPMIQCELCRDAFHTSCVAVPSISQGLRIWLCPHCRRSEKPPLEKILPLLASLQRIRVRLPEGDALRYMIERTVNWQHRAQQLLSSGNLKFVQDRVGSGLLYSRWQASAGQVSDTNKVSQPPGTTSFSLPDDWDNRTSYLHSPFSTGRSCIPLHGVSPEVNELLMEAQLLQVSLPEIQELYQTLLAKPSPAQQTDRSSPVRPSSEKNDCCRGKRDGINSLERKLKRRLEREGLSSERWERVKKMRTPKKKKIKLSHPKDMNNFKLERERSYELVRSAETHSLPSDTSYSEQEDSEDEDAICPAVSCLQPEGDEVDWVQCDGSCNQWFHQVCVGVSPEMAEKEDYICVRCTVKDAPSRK
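Measured: NADH fluorescence change, 30 min, RT. System: KDM5BΔAP 200 nM final, H3K4me3 peptide, α-KG, Fe(II), ascorbate, NAD⁺ plus FDH, pH 7.5 HEPES. Compounds: titrated, 10 min pre-incubation with enzyme.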
The depositor's hits bear a star; i = inactive. Potency is the fitted concentration of half-maximal effect.

SMILES	KDM5B inh
FC(F)(F)CN1C2CCC1CN(c1cncc(Cl)c1)C2	i
Cc1nc(-c2ccc(N(C)C)cc2)cc([C@H]2CN3CC[C@H]2C[C@@H]3CNC(=O)c2ccccc2)n1	25µM*
CC(C)NC(=O)NC[C@H]1C[C@@H]2CCN1C[C@@H]2c1cc(-c2ccccc2)nn1C	i
NC(=O)c1ccc(N2CC3CCC(C2)N3CC(F)(F)F)nn1	i
CC[C@H]1CN2CC[C@H]1C[C@@H]2CNC(=S)Nc1ccc(N(C)C)cc1	i
O=C(C1CCCCC1)N1C[C@@H]2C[C@H](C1)c1c(-c3ccc(Cl)cc3)ccc(=O)n1C2	i
Cc1ccc(C(C)C)cc1OCC(=O)N1CCN(Cc2nc(N)c3ccccc3n2)CC1	i
C[N+](C)(C)CC1CC1	i
Cc1ccccc1-c1ccc2n(c1=O)C[C@H]1C[C@@H]2CN(C(=O)NC(C)C)C1	35µM*
COc1cc2c(cc1OCc1ccccc1)N([S+](=O)([O-])c1cccc3cccnc13)CC21CCN(C)CC1	i
CN1C(=O)CO[C@H]2CN(Cc3ccccn3)C[C@H]21	40µM*
O=c1cccc2n1CC1CC2CN(S(=O)(=O)c2cc(Cl)ccc2Cl)C1 (stereo unspecified)	i
CCCCn1c(C)c(C(=O)OCC)c2cc(O)ccc21	i
O=C1CO[C@H]2CN(Cc3ncc[nH]3)C[C@H]2N1Cc1ccncc1	35µM*
O=c1ccc(-c2cncnc2)c2n1C[C@H]1C[C@@H]2CN(S(=O)(=O)c2ccccc2)C1	i
NCCc1ccc(OCc2ccccc2)cc1	i
CC1=C(C(=O)OCc2ccc3c(c2)OCO3)[C@H]2C[C@](C)(N1)Oc1ccccc12	i
Cc1nc(-c2ccccc2Br)cc([C@H]2CN3CC[C@H]2C[C@@H]3CNS(=O)(=O)c2cccs2)n1	i
CC(C)(CC(=O)O)CC(=O)N1C[C@@H]2C[C@H](C1)c1c(-c3cccs3)ccc(=O)n1C2	i
C=C[C@H]1CN2CC[C@H]1C[C@@H]2CNC(=O)COc1ccccc1	i
COC(=O)C12CCC(CC1c1ccccc1)OC2=O (stereo unspecified)	i
Cc1nc(-c2ccc(C(F)(F)F)cc2)cc([C@H]2CN3CC[C@H]2C[C@@H]3CNC(=O)CCCC(=O)O)n1	i
COc1ccc(-c2cc([C@H]3CN4CC[C@H]3C[C@@H]4CNC(=O)c3ccc(C)cc3)n(C)n2)cc1	i
CC(=O)Nc1ccc(S(=O)(=O)NC[C@H]2C[C@@H]3CCN2C[C@@H]3c2cc(-c3ccco3)nc(C)n2)cc1	32µM*
O=C1CO[C@H]2CN(C3CCOCC3)C[C@H]2N1Cc1ccccn1	i
SMILES	KDM5B inh
Cc1nnc(C(C)N2CCN(C(=O)Cc3ccccc3C)CC2)o1 (stereo unspecified)	i
O=C(C1CCCCC1)N1C[C@@H]2C[C@H](C1)c1c(-c3cccs3)ccc(=O)n1C2	i
Cc1nc(-c2ccccc2Br)cc([C@H]2CN3CC[C@H]2C[C@@H]3CNC(=O)C2CC2)n1	i
O=C1Nc2ccccc2CC12CCN2Cc1ccccn1 (stereo unspecified)	i
Cn1cc(C(=O)NC2CCCCCCC2)c2ccccc21	i
COc1cc2c(cc1OCc1ccccc1)NC(=O)C21CCN(CC2CC2)CC1	i
CNC(=O)c1ccc(NC(=O)COC(=O)c2cn(C)c3ccccc23)cc1	i
O=C(C1CCCCC1)N1C[C@@H]2C[C@H](C1)c1c(-c3cncnc3)ccc(=O)n1C2	i
O=C1CO[C@H]2CN(Cc3ncc[nH]3)C[C@H]2N1Cc1ccccn1	35µM*
COc1ccc(-c2cc([C@H]3CN4CC[C@H]3C[C@@H]4CNC(=O)c3ccc(C(C)(C)C)cc3)n(C)n2)cc1OC	i
Cc1nc(-c2cccs2)cc([C@H]2CN3CC[C@H]2C[C@@H]3CNC(=O)c2ccc(C(F)(F)F)cc2)n1	i
CC(=O)N1CCC2(CC1)CC(c1cccnc1)=NO2	18µM*
C=C[C@H]1CN2CC[C@H]1C[C@@H]2CNC(=O)Nc1cccc(C(F)(F)F)c1	i
COc1ccc(-c2cc([C@H]3CN4CC[C@H]3C[C@@H]4CNC(=O)c3cccs3)nc(C)n2)cc1OC	28µM*
Cn1nc(-c2ccc(F)cc2)cc1[C@H]1CN2CC[C@H]1C[C@@H]2CNC(=O)c1cccs1	i
COc1ccc(C2=NOC3(CCN(Cc4cccnc4)C3)C2)cc1 (stereo unspecified)	i
Cc1nc(-c2cccs2)cc([C@H]2CN3CC[C@H]2C[C@@H]3CNS(=O)(=O)c2ccccc2)n1	i
CCc1noc(C(C)N2CCN(C(=O)Cc3ccc(C)cc3)CC2)n1 (stereo unspecified)	i
CN1c2ncccc2CN(Cc2ccccc2)CC[C@H]1CO	32µM*
FC(F)(F)CN1C2CCC1CN(c1ccc(C(F)(F)F)cn1)C2	i
c1cncc(C2=NOC3(CCN(C4CCCCC4)CC3)C2)c1	i
OCC1CN(c2ncccn2)CC12CCNCC2 (stereo unspecified)	32µM*
N#CC1=C(N)Oc2nc(SCc3ccccc3Cl)nc(N)c2C1c1ccc(F)cc1 (stereo unspecified)	i
CN1CCC(C(=O)N2C3CCC2CN(Cc2cccnc2)C3)CC1	i
O=C(Nc1ccc2n(c1=O)C[C@H]1C[C@@H]2CN(C(=O)c2ccccn2)C1)c1ccccc1	i
SMILES	KDM5B inh
CSCC(=O)Nc1ccc(=O)n2c1[C@@H]1C[C@@H](CN(C(=O)NC3CCCCC3)C1)C2	i
O=C1CO[C@H]2CN(Cc3ccccc3)C[C@H]2N1Cc1ccccn1	i
CCCS(=O)(=O)Nc1ccc2n(c1=O)C[C@H]1C[C@@H]2CN(C(=O)Nc2ccc(OC)cc2)C1	i
O=C1CC2CCN(Cc3ccccn3)CC2CCN1 (stereo unspecified)	i
CC(=O)Nc1ccc(-c2ccc(=O)n3c2[C@@H]2C[C@@H](CN(C(=O)CN(C)C)C2)C3)cc1	i
Cc1nn(C)cc1C1SCC(=O)Nc2c1c(C)nn2-c1ccccc1 (stereo unspecified)	i
Oc1ccc(C2N(O)C3CCCCC3N2O)cc1 (stereo unspecified)	i
O=C1CO[C@H]2CN(Cc3ccco3)C[C@H]2N1Cc1ccccn1	i
N#Cc1ccc(C(=O)N2C[C@@H]3C[C@H](C2)c2c(-c4cccs4)ccc(=O)n2C3)cc1	i
Cc1cnc(N2CC3CCC(C2)N3CC(F)(F)F)c([N+](=O)[O-])c1	i
CCCOc1cccc(CCN)c1	i
O=C(NCC1CC1)c1cn(C2CNC2)nn1	i
COc1ccc(-c2cc([C@H]3CN4CC[C@H]3C[C@@H]4CNC(=O)c3ccc4c(c3)OCO4)n(C)n2)cc1	i
Cc1[nH]c2ccc(C34CC5CC(CC(C5)C3)C4)cc2c1CCN	i
CCOc1ccccc1CNCCc1c[nH]c2ccccc12	i
C1CCN(c2nc(N/N=C3\CN4CCC3CC4)nc(N3CCCCC3)n2)CC1	i
CSCC(=O)N1C[C@@H]2C[C@H](C1)c1ccc(-c3ccccc3CN(C)C)c(=O)n1C2	32µM*
COc1ccc(C(=O)NC[C@H]2C[C@@H]3CCN2C[C@@H]3c2cc(-c3ccc(N(C)C)cc3)nc(C)n2)cc1	28µM*
COCC(=O)NC[C@H]1C[C@@H]2CCN1C[C@@H]2c1cc(-c2ccccc2)nc(C)n1	i
Clc1ccc(Cl)c(-c2ccc(CNC3CN4CCC3CC4)o2)c1 (stereo unspecified)	i
O=C(CCl)NCNC(=O)CCl	i
